Compound activity deposited in PubChem by National Center for Advancing Translational Sciences (NCATS).
ALOX12 inh = inhibitors of human 12S-lipoxygenase ALOX12; AID 1671190; P18054; Potency, µM (titrated, usually from 108 µM), without a hit: at the top dose activity change, negative = inhibition, usual class: inhibitors; 580,000 compounds, 1.1% hits; purified 12hLO, xylenol orange hydroperoxide absorbance; note: potency is the fitted concentration of half-maximal effect
Target sequence (P18054 whole entry, looked up): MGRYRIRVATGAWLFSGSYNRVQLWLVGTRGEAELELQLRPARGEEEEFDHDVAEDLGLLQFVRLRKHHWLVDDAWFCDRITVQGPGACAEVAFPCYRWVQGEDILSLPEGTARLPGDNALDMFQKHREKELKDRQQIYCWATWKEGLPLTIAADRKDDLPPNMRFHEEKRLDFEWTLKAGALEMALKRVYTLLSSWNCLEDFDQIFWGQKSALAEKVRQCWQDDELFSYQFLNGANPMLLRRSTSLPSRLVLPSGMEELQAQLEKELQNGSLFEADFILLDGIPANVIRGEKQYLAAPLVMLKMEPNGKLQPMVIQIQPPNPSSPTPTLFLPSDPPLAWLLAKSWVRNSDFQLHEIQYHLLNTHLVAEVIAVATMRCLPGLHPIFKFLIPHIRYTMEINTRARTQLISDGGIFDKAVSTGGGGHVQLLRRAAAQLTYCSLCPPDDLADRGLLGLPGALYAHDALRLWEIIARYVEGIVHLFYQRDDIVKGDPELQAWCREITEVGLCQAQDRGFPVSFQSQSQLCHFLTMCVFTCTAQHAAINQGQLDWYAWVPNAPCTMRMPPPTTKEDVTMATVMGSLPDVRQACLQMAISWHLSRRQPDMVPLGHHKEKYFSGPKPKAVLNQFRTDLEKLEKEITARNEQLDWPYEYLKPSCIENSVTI
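Hydroperoxide product was detected by ferrous iron/xylenol orange as the 573 to 405 nm absorbance ratio. Arachidonic acid at 40 uM (final) was turned over for 30 min at room temperature by 150 nM human 12hLO, pH 7.0 Hepes buffer, after 15 min compound preincubation.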
IL1B secr inh = blocks inflammasome-driven IL-1 beta release; THP-1 LPS/ATP IL-1B secretion, AlphaLISA, 16 h; active compounds read low; activity change, % at 57.5 µM; 360,000 compounds, 4.7% hits; in the data active = activity change below about -50%; inconclusive = mostly about -30% to -49%
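THP-1 cells pretreated 1 hr with compounds (up to 57.5 uM final), then stimulated with LPS (250 ng/mL final) plus ATP (1.25 mM final); secreted IL-1B measured by AlphaLISA after 16 hr, decreased signal indicating inhibition.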
HT1080 IDH1KD tx = kills HT-1080 cells with IDH1 knockdown; 360,000 compounds, 2% hits; AID 686971; Potency, µM (titrated, usually from 46.1 µM), without a hit: top-dose activity, negative = toxicity, hits mostly cytotoxic; HT-1080 IDH1 knockdown viability, ATP luminescence, 48 h;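 note: potency is the fitted concentration of half-maximal effect; 0% = DMSO wells and -100% = cell-free medium wells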
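CellTiter-Glo luminescence after 48 h compound exposure at 37 degrees C of IDH1-knockdown HT-1080 cells in 5% FBS RPMI. %Activity scaled between DMSO wells and cell-free media wells, with curves fitted and assigned curve classes.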
DT40 TDP1 CPT = DT40-hTDP1 cell growth loss with CPT; chicken DT40 Tdp1-/-;hTDP1 cells + 20 nM CPT, ATP luminescence, 48 h; Potency, µM (series often up to 46.2 µM), inactives show top-dose activity change, negative = growth inhibition, hits mostly inhibitors; 420,000 compounds, 12% hits; note: potency is the fitted concentration of half-maximal effect; nearly all actives have a fitted effect of over 55% in size
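Cell growth measured by CellTiter-Glo luminescence after a minimum 48 h, 37 C compound exposure with 20 nM CPT in Tdp1-knockout DT40 cells stably expressing hTDP1, seeded 400/well; qHTS titration format.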
HT1080NT lethal = kills 2HG-producing HT-1080-NT fibrosarcoma cells; HT-1080-NT fibrosarcoma viability, CellTiter-Glo ATP luminescence, 48 h; Potency, µM (titrated, usually from 46.1 µM), inactives show at the top dose activity, negative = less viability, hits mostly cytotoxic; 360,000 compounds, 1.6% hits; AID 686970;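 note: NT is the 2HG producing partner of a matched IDH1 knockdown line; potency is the fitted concentration of half-maximal effect; 0% = DMSO-treated cells and -100% = media-only wells without cells; nearly all actives have a fitted effect of over 55% in size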
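Read-out is CellTiter-Glo luminescence after 10 minutes at room temperature, following 48 hours' compound treatment of HT-1080-NT cells (750 cells/well, RPMI, 5% FBS, 37 degrees C).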
TDP1 cell noCPT = qHTS for Inhibitors of human tyrosyl-DNA phosphodiesterase 1 (TDP1): qHTS in cells in absence of CPT | DT40 Tdp1-/- hTDP1 cells, no CPT, ATP luminescence, 48 h | Potency, µM (titrated, usually from 46.2 µM), for the others: top-dose activity change, negative = growth inhibition, most hits filed as inhibitors | 420,000 compounds, 15% hits; note: potency is the fitted concentration of half-maximal effect; nearly all actives have a fitted effect of over 55% in size
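Stably hTDP1-transfected Tdp1-null chicken DT40 cells were treated with library compounds minus camptothecin and grown for at least 48 hr at 37 °C, after which cellular ATP was quantified by luminescence.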
* hit, by the source's call; ! = not confirmed by another sample; [ ] = dose if it differs, or a comment. The full list was thinned out, with hits kept by preference. Unless noted, calls come from the whole dose curve; as a rule, active = well fitted curve in the direction sought with a large enough effect; inconclusive = small, poorly fitted or top-dose-only effect, or another doubt; inactive = no such curve, though single readings can be large; an effect the other way counts as inactive or inconclusive. Unless noted, % is set by controls: 0 for no effect and ±100 for the full control effect.

Screening COc1ccc(-c2csc(-c3c(N)c(C(=O)c4ccccc4)n4ccccc34)n2)cc1OC returned ALOX12 inh -24%, DT40 TDP1 CPT 4.1µM* and TDP1 cell noCPT 2.3µM*.
For O=C(COc1ccccc1Cl)Nc1ccccc1C(=O)N1CCCCC1 the results were ALOX12 inh -29%, IL1B secr inh -10, HT1080 IDH1KD tx -6%, DT40 TDP1 CPT inconclusive, HT1080NT lethal -1% and TDP1 cell noCPT 16µM*.
Cc1ccc(-n2c(C)nc3c(cnn3-c3ccc(C)c(C)c3)c2=O)cc1C was read as ALOX12 inh inconclusive, IL1B secr inh 1, HT1080 IDH1KD tx -2%, DT40 TDP1 CPT 18µM*, HT1080NT lethal 13% and TDP1 cell noCPT 16µM*.
O=[S+]1([O-])NC2(CCN(Cc3c(F)cccc3Cl)C2)COc2ncccc21 (stereo not drawn) was read as ALOX12 inh -5%[6.33 µM].
For COc1ccccc1CNC(=O)C1CCN(c2cc(C(F)(F)F)nc(C)n2)CC1 the results were ALOX12 inh -16%.
COc1ccc(/C=N/n2c(C3CCCCC3)n[nH]c2=S)c(OC)c1 was read as ALOX12 inh 40µM*, IL1B secr inh -6, HT1080 IDH1KD tx 0%, DT40 TDP1 CPT -17%, HT1080NT lethal 9% and TDP1 cell noCPT inconclusive.
COc1ccccc1CC(=O)N1CCC2(CC1)NC(=O)N(c1cccc(F)c1)N2 was read as ALOX12 inh 1.8µM*.
`Cc1oc(-c2ccccc2)nc1CC(=O)Nc1ccc(S(=O)(=O)N(C)C(C)C)cc1` gave ALOX12 inh -14%.
For Cc1cc(O)c(C(c2ccccc2)N2CCN(c3ccccc3)CC2)c(=O)n1Cc1ccco1 (stereo not drawn) the results were ALOX12 inh inconclusive, DT40 TDP1 CPT inconclusive and TDP1 cell noCPT -1%.
O=C(Cn1nnc(-c2ccc(CN3CCOCC3)cc2)n1)Nc1nc(-c2ccccc2)cs1 was read as ALOX12 inh -21%, IL1B secr inh -20, HT1080 IDH1KD tx -15%, DT40 TDP1 CPT inconclusive, HT1080NT lethal inconclusive and TDP1 cell noCPT 21µM*.
For COc1cccc(C2CC(=O)Nc3c2c(=O)[nH]c2nc4ccccc4n32)c1 (stereo not drawn) the results were ALOX12 inh -25%.
For COc1ccc2[nH]c(C(=O)c3ccccc3)cc2c1 the results were ALOX12 inh 2%, DT40 TDP1 CPT 0.13µM* and TDP1 cell noCPT 0.15µM*.
For CC1=C[C@@H](CNS(C)(=O)=O)[C@H](C(C)C)C[C@H]1CC(=O)NC1CCCC1 the results were ALOX12 inh 9%[176 µM].
`CC1=C(C(=O)OCCOc2ccccc2)C(c2ccsc2)NC(=O)N1C` (stereo not drawn) gave ALOX12 inh -8%, IL1B secr inh -23, HT1080 IDH1KD tx -17%, DT40 TDP1 CPT inconclusive, HT1080NT lethal 0% and TDP1 cell noCPT 21µM*.
Cc1noc(C)c1CC(=O)NCC1Cc2cc(-c3cccc(OC(F)(F)F)c3)ccc2O1 (stereo not drawn) was read as ALOX12 inh 43%, DT40 TDP1 CPT inconclusive and TDP1 cell noCPT 10µM*.
For O=C(Nc1nc(-c2ccccn2)cs1)C1CC(=O)N(c2ccc3c(c2)OCCO3)C1 (stereo not drawn) the results were ALOX12 inh 7%, IL1B secr inh 23, HT1080 IDH1KD tx -11%, DT40 TDP1 CPT 26µM*, HT1080NT lethal -17% and TDP1 cell noCPT 16µM*.
For COc1ccc(NC(=O)C2CCCN(c3ncnc4onc(C)c34)C2)cc1OC (stereo not drawn) the results were ALOX12 inh -9%, DT40 TDP1 CPT inconclusive and TDP1 cell noCPT 23µM*.
NC(c1csc(Nc2ccccn2)n1)c1ccccc1Cl (stereo not drawn) was read as ALOX12 inh -13%, IL1B secr inh 3, HT1080 IDH1KD tx -7%, DT40 TDP1 CPT inconclusive, HT1080NT lethal -1% and TDP1 cell noCPT inconclusive.
Screening CC1=C(C(=O)NC2CCCc3c2cnn3-c2cccc(C)c2C)OCCO1 (stereo not drawn) returned ALOX12 inh 16%, IL1B secr inh -22, HT1080 IDH1KD tx inconclusive, DT40 TDP1 CPT 21µM*, HT1080NT lethal -12% and TDP1 cell noCPT 8.2µM*.
For CCOC(=O)N1CCN(C(=O)c2ccc(Cl)c(S(=O)(=O)Nc3ccccc3)c2)CC1 the results were ALOX12 inh 0%, IL1B secr inh -1, HT1080 IDH1KD tx -8%, DT40 TDP1 CPT -19%, HT1080NT lethal -1% and TDP1 cell noCPT -29%.
Screening CCc1cccc(NC(=O)CCc2nc3sc4c(c3c(=O)[nH]2)CCCC4)c1 returned ALOX12 inh inconclusive, IL1B secr inh 18, HT1080 IDH1KD tx 7%, DT40 TDP1 CPT 8.2µM*, HT1080NT lethal 18% and TDP1 cell noCPT 10µM*.
Screening COC(=O)c1cc(NC(=O)CN(c2cccc(OC)c2)S(=O)(=O)c2ccccc2)ccc1Cl returned ALOX12 inh -5%, IL1B secr inh 10, HT1080 IDH1KD tx -14%, DT40 TDP1 CPT inconclusive, HT1080NT lethal -6% and TDP1 cell noCPT 16µM*.
COc1ccccc1N1CCN(C2CCN(S(=O)(=O)c3ccc4ccccc4c3)CC2)CC1 was read as ALOX12 inh -6%, IL1B secr inh -62*, HT1080 IDH1KD tx 0%, DT40 TDP1 CPT inconclusive, HT1080NT lethal -3% and TDP1 cell noCPT inconclusive.
`C[C@H](CO)N1C[C@H](C)[C@H](CN(C)S(=O)(=O)c2cccc(F)c2)Oc2ncc(-c3cccc(C(=O)N(C)C)c3)cc2C1=O` gave ALOX12 inh 7%, IL1B secr inh -8, HT1080 IDH1KD tx 4%, DT40 TDP1 CPT 17%, HT1080NT lethal -3% and TDP1 cell noCPT -3%.
For CCOC(=O)c1cnc(-n2nc(C)cc2C)nc1Nc1ccc(C)cc1 the results were ALOX12 inh -1%, IL1B secr inh 0, HT1080 IDH1KD tx 2%, DT40 TDP1 CPT 4.6µM*, HT1080NT lethal 7% and TDP1 cell noCPT 5.2µM*.
